Experimental findings from the supplement of paper PMC6853941 are described below.

Structures are written as SMILES.

This test deals with MCF10A. Put plainly: perturbation Mahalanobis distance of morphological profile vs DMSO controls (Mahalanobis distance (SD units)); higher = stronger morphological change, active = 7 or more. To be noted: screen batch: Batch2_Mahalanobis_Distance; 72 h. As to the method:
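MCF10A cells were seeded onto drugs dispensed acoustically into 384-well plates, using one dose per drug chosen from its human peak plasma concentration, and incubated for 72 h at 37 °C. Cells were stained for DNA, tubulin and mitochondria and imaged; 78 CellProfiler features were extracted, plate-normalised and compared with DMSO wells.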
With `O=C(CCCCCCC(=O)Nc1ccccc1)NO` [Vorinostat] (9.8 µM), the “perturbation Mahalanobis distance” value is 18.4 (active).

Turning to `CN(C)CCCN1c2ccccc2Sc2ccc(C(F)(F)F)cc21` [Triflupromazine] (1.4 µM), the “perturbation Mahalanobis distance” value was 4.32 (inactive).

Take `Nc1ccn([C@@H]2O[C@H](CO)[C@@H](O)[C@@H]2O)c(=O)n1` [Cytarabine] (10.3 µM): the “perturbation Mahalanobis distance” value is 17.9 (active).

`CCc1c2c(nc3ccc(OC(=O)N4CCC(N5CCCCC5)CC4)cc13)-c1cc3c(c(=O)n1C2)COC(=O)[C@]3(O)CC` [Irinotecan] (16.8 µM): the “perturbation Mahalanobis distance” value was 16.6 (active).

Regarding `NCCCC(N)(C(=O)O)C(F)F` (centres undefined) [Eflornithine] (319.5 µM), the “perturbation Mahalanobis distance” value is 2.74 (inactive).

Take `N[C@@H](CC(=O)N1CCn2c(nnc2C(F)(F)F)C1)Cc1cc(F)c(F)cc1F` [Sitagliptin] (4.8 µM): the “perturbation Mahalanobis distance” value is 2.49 (inactive).

Take `CC(=O)/C(C#N)=C(\O)Nc1ccc(C(F)(F)F)cc1` [Teriflunomide (A77 1726)] (66.9 µM): the “perturbation Mahalanobis distance” value was 2.47 (inactive).

In the case of `O=C1c2c(O)ccc(O)c2C(=O)c2c(NCCNCCO)ccc(NCCNCCO)c21` [Mitoxantrone] (3.4 µM), the “perturbation Mahalanobis distance” value is 16.4 (active).

As to `CCc1c2c(nc3ccc(O)cc13)-c1cc3c(c(=O)n1C2)COC(=O)[C@]3(O)CC` [7-Ethyl-10-Hydroxy-Camptothecin] (16.78 µM), the “perturbation Mahalanobis distance” value was 2.55 (inactive).

Take `COC(=O)C1=C(C)NC(C)=C(C(=O)OCC(C)C)C1c1ccccc1[N+](=O)[O-]` (centres undefined) [Nisoldipine] (13 µM): the “perturbation Mahalanobis distance” value is 2.36 (inactive).

`CO[C@H]1CC2CC[C@@H](C)[C@@](O)(O2)C(=O)C(=O)N2CCCC[C@H]2C(=O)O[C@H]([C@H](C)C[C@@H]2CC[C@@H](OCCO)[C@H](OC)C2)CC(=O)[C@H](C)/C=C(\C)[C@@H](O)[C@@H](OC)C(=O)[C@H](C)C[C@H](C)/C=C/C=C/C=C/1C` [Everolimus] (0.95 µM): the “perturbation Mahalanobis distance” value is 9.89 (active).

In the case of `CC(=O)Nc1nnc(S(N)(=O)=O)s1` [Acetazolamide] (90 µM), the “perturbation Mahalanobis distance” value is 2.44 (inactive).

`CC(C)NCC(O)COc1ccc(CC(N)=O)cc1` (centres undefined) [Atenolol] (18.8 µM): the “perturbation Mahalanobis distance” value is 2.25 (inactive).

For `CC(=O)O[C@]1(C(C)=O)CC[C@H]2[C@@H]3CCC4=CC(=O)CCC4=C3[C@@H](c3ccc(N(C)C)cc3)C[C@@]21C` [Ulipristal Acetate] (3.9 µM), the “perturbation Mahalanobis distance” value was 10.4 (active).

Turning to `CCN(CC)Cc1cc(Nc2ccnc3cc(Cl)ccc23)ccc1O` [Amodiaquine] (0.7 µM), the “perturbation Mahalanobis distance” value was 2.97 (inactive).

For the compound `O=c1n(CCCN2CCN(c3cccc(Cl)c3)CC2)nc2ccccn12` [Trazodone] (21.5 µM), the “perturbation Mahalanobis distance” value is 3.12 (inactive).

Consider `COc1cc(Cc2cnc(N)nc2N)cc(OC)c1OC` [Trimethoprim] (43.1 µM), for which the “perturbation Mahalanobis distance” value was 3.85 (inactive).

Consider `CCN(CC)CCNC(=O)c1c(C)[nH]c(/C=C2\C(=O)Nc3ccc(F)cc32)c1C` [Sunitinib] (0.73 µM), for which the “perturbation Mahalanobis distance” value was 2.88 (inactive).

On to `O=C1CCC(N2C(=O)c3ccccc3C2=O)C(=O)N1` (centres undefined) [Thalidomide] (19.4 µM), for which the “perturbation Mahalanobis distance” value was 2.83 (inactive).

For `CNC(=O)c1cc(Oc2ccc(NC(=O)Nc3ccc(Cl)c(C(F)(F)F)c3)cc2)ccn1` [Sorafenib] (10.76 µM), the “perturbation Mahalanobis distance” value was 2.6 (inactive).

For the compound `C[C@@H](O[C@@H]1OCCN(Cc2nc(=O)[nH][nH]2)[C@@H]1c1ccc(F)cc1)c1cc(C(F)(F)F)cc(C(F)(F)F)c1` [Aprepitant] (20.7 µM), the “perturbation Mahalanobis distance” value was 3.18 (inactive).

On to `NC(=O)OCC(COC(N)=O)c1ccccc1` [Felbamate] (205.7 µM), for which the “perturbation Mahalanobis distance” value was 2.91 (inactive).

With `CC(C)(Sc1cc(C(C)(C)C)c(O)c(C(C)(C)C)c1)Sc1cc(C(C)(C)C)c(O)c(C(C)(C)C)c1` [Probucol] (12.58 µM), the “perturbation Mahalanobis distance” value was 3.01 (inactive).

As to `CC(=O)NO` [Acetohydroxamic Acid] (523.5 µM), the “perturbation Mahalanobis distance” value was 4.24 (inactive).

As to `CN1C(=O)CC(c2ccccc2)C1=O` (centres undefined) [Phensuximide] (52.9 µM), the “perturbation Mahalanobis distance” value was 2.78 (inactive).

For the compound `CC(C)(C#N)c1cc(Cn2cncn2)cc(C(C)(C)C#N)c1` [Anastrozole] (0.51 µM), the “perturbation Mahalanobis distance” value was 3.49 (inactive).

In the case of `C[N+](C)(C)CCOC(N)=O` [Carbachol] (37 µM), the “perturbation Mahalanobis distance” value is 2.82 (inactive).

As to `c1ccc([C@H]2CN3CCSC3=N2)cc1` [Levamisole] (11.7 µM), the “perturbation Mahalanobis distance” value was 2.52 (inactive).

Consider `C[C@]12C=CC(=O)N[C@@H]1CC[C@@H]1[C@@H]2CC[C@]2(C)[C@@H](C(=O)Nc3cc(C(F)(F)F)ccc3C(F)(F)F)CC[C@@H]12` [Dutasteride] (12 µM), for which the “perturbation Mahalanobis distance” value was 2.96 (inactive).

For the compound `CN(C)CCCN1c2ccccc2CCc2ccccc21` [Imipramine] (6.2 µM), the “perturbation Mahalanobis distance” value was 4.52 (inactive).

As for `CC1CNc2c(cccc2S(=O)(=O)N[C@@H](CCCN=C(N)N)C(=O)N2CC[C@@H](C)C[C@@H]2C(=O)O)C1` (some centres undefined) [Argatroban] (6.9 µM), the “perturbation Mahalanobis distance” value was 2.75 (inactive).

Take `CC(C)(Oc1ccc(Cl)cc1)C(=O)O` [Clofibric Acid] (368 µM): the “perturbation Mahalanobis distance” value is 2.64 (inactive).

For the compound `C[C@]12C=CC(=O)C=C1CC[C@@H]1[C@@H]2[C@@H](O)C[C@@]2(C)[C@H]1CC[C@]2(O)C(=O)CO` [Prednisolone] (13.9 µM), the “perturbation Mahalanobis distance” value is 3.8 (inactive).

Turning to `O=C1Nc2ccc(Cl)cc2[C@@](C#CC2CC2)(C(F)(F)F)O1` [Efavirenz] (28.8 µM), the “perturbation Mahalanobis distance” value is 4.25 (inactive).

Take `Nc1nc(NC2CC2)c2ncn(C3C=C[C@H](CO)C3)c2n1` (some centres undefined) [Abacavir] (74.4 µM): the “perturbation Mahalanobis distance” value is 2.47 (inactive).

In the case of `CN1CCC(=C2c3ccccc3CCc3cccnc32)CC1` [Azatadine] (0.43 µM), the “perturbation Mahalanobis distance” value was 2.53 (inactive).

For the compound `OCC(O)COc1ccc(Cl)cc1` (centres undefined) [Chlorphenesin] (83.9 µM), the “perturbation Mahalanobis distance” value is 4 (inactive).

Turning to `O=C1CN(/N=C/c2ccc(-c3ccc([N+](=O)[O-])cc3)o2)C(=O)N1` [Dantrolene] (23.9 µM), the “perturbation Mahalanobis distance” value is 3.85 (inactive).

For `CCC(C)n1ncn(-c2ccc(N3CCN(c4ccc(OC[C@H]5CO[C@](Cn6cncn6)(c6ccc(Cl)cc6Cl)O5)cc4)CC3)cc2)c1=O` (some centres undefined) [Itraconazole] (14.2 µM), the “perturbation Mahalanobis distance” value was 2.7 (inactive).
